# PubChem BioAssay AID1159580 (chemical genetic matrix, 2015)
# About 2,000 (36%) of roughly 5,500 compounds were called active. Not shown: some 18% with an inconclusive outcome. Some of the results follow. A number with no mark means an inactive call. Cut-off read from the data, not from the text of the source: active = normalized growth mostly below about 0.91 (no sharp cut-off); inconclusive = no clear call, values can overlap the other calls; inactive = mostly above about 0.92.
# Test: chemical genetic growth profiling, strain panel (AID 1159580);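 note: tested at 20 µM; growth read once vehicle control cultures reached saturation at 30 °C; 1 = growth at the plate median or of vehicle wells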
# Conditions: S. cerevisiae deletion strains, growth OD
smiles,measurement,setting,value
CC(=O)[C@H]1CCC2C3CC=C4C[C@@H](OC(=O)CCC(=O)O)CC[C@]4(C)C3CC[C@@]21C (stereo not given in full),normalized growth,"locus YAL021C, strain ccr4, stronger effect = lower value",0.975
same,normalized growth,"locus YAL026C, strain drs2, stronger effect = lower value",0.913
same,normalized growth,"locus YAL030W, strain snc1, stronger effect = lower value",0.969
same,normalized growth,"locus YBL061C, strain skt5, stronger effect = lower value",0.964
same,normalized growth,"locus YBR009C, strain hhf1, stronger effect = lower value",0.899 (active)
same,normalized growth,"locus YBR023C, strain chs3, stronger effect = lower value",0.96
same,normalized growth,"locus YBR171W, strain sec66, stronger effect = lower value",0.898
same,normalized growth,"locus YBR231C, strain swc5, stronger effect = lower value",0.975
same,normalized growth,"locus YBR279W, strain paf1, stronger effect = lower value",0.961
same,normalized growth,"locus YCL011C, strain gbp2, stronger effect = lower value",0.957
same,normalized growth,"locus YCL016C, strain dcc1, stronger effect = lower value",0.965
same,normalized growth,"locus YCL061C, strain MRC1, stronger effect = lower value",0.962
same,normalized growth,"locus YCL069W, strain vba3, stronger effect = lower value",0.983
same,normalized growth,"locus YCR088W, strain abp1, stronger effect = lower value",0.966
same,normalized growth,"locus YDL005C, strain med2, stronger effect = lower value",0.941
same,normalized growth,"locus YDL040C, strain nat1, stronger effect = lower value",0.973
same,normalized growth,"locus YDR001C, strain nth1, stronger effect = lower value",0.971
same,normalized growth,"locus YDR069C, strain doa4, stronger effect = lower value",0.966
same,normalized growth,"locus YDR137W, strain rgp1, stronger effect = lower value",0.556 (active)
same,normalized growth,"locus YDR159W, strain sac3, stronger effect = lower value",0.943
same,normalized growth,"locus YDR195W, strain ref2",1.03
same,normalized growth,"locus YDR297W, strain sur2, stronger effect = lower value",0.95
same,normalized growth,"locus YDR334W, strain swr1, stronger effect = lower value",0.989
same,normalized growth,"locus YDR335W, strain msn5, stronger effect = lower value",0.977
same,normalized growth,"locus YDR392W, strain spt3, stronger effect = lower value",0.466 (active)
same,normalized growth,"locus YEL003W, strain gim4, stronger effect = lower value",0.968
same,normalized growth,"locus YEL037C, strain rad23, stronger effect = lower value",0.972
same,normalized growth,"locus YEL061C, strain CIN8 (second series), stronger effect = lower value",0.97
same,normalized growth,"locus YER015W, strain faa2, stronger effect = lower value",0.985
same,normalized growth,"locus YER016W, strain bim1, stronger effect = lower value",0.969
same,normalized growth,"locus YER111C, strain swi4, stronger effect = lower value",0.953
same,normalized growth,"locus YER155C, strain BEM2 (second series), stronger effect = lower value",0.842 (active)
same,normalized growth,"locus YFR010W, strain ubp6, stronger effect = lower value",0.966
same,normalized growth,"locus YGL167C, strain pmr1, stronger effect = lower value",0.928
same,normalized growth,"locus YGL173C, strain kem1, stronger effect = lower value",0.898 (active)
same,normalized growth,"locus YGL227W, strain vid30, stronger effect = lower value",0.973
same,normalized growth,"locus YGL240W, strain doc1, stronger effect = lower value",0.939
same,normalized growth,"locus YGL253W, strain hxk2, stronger effect = lower value",0.971
same,normalized growth,"locus YHR013C, strain ard1, stronger effect = lower value",0.941
same,normalized growth,"locus YHR027C, strain rpn1, stronger effect = lower value",0.978
same,normalized growth,"locus YHR030C, strain SLT2, stronger effect = lower value",0.997
same,normalized growth,"locus YHR079C, strain IRE1, stronger effect = lower value",0.974
same,normalized growth,"locus YHR142W, strain chs7, stronger effect = lower value",0.932
same,normalized growth,"locus YJL092W, strain hpr5, stronger effect = lower value",0.966
same,normalized growth,"locus YJL095W, strain BCK1 (second series), stronger effect = lower value",0.971
same,normalized growth,"locus YJL095W, strain BCK1, stronger effect = lower value",0.913
same,normalized growth,"locus YJL115W, strain asf1, stronger effect = lower value",0.99
same,normalized growth,"locus YJL129C, strain trk1, stronger effect = lower value",0.804 (active)
same,normalized growth,"locus YJL154C, strain vps35, stronger effect = lower value",0.988
same,normalized growth,"locus YJL164C, strain tpk1, stronger effect = lower value",0.955
same,normalized growth,"locus YJL166W, strain qcr8, stronger effect = lower value",0.929
same,normalized growth,"locus YJL187C, strain SWE1, stronger effect = lower value",0.968
same,normalized growth,"locus YJR066W, strain TOR1, stronger effect = lower value",0.942
same,normalized growth,"locus YKL160W, strain elf1, stronger effect = lower value",0.951
same,normalized growth,"locus YKR026C, strain gcn3, stronger effect = lower value",0.962
same,normalized growth,"locus YKR091W, strain srl3, stronger effect = lower value",0.968
same,normalized growth,"locus YLL001W, strain dnm1, stronger effect = lower value",0.948
same,normalized growth,"locus YLL026W, stronger effect = lower value",0.974
same,normalized growth,"locus YLL041C, strain sdh2, stronger effect = lower value",0.985
same,normalized growth,"locus YLR027C, strain aat2, stronger effect = lower value",0.978
same,normalized growth,"locus YLR113W, strain HOG1, stronger effect = lower value",0.855
same,normalized growth,"locus YLR221C, strain rsa3, stronger effect = lower value",0.967
same,normalized growth,"locus YLR258W, strain gsy2, stronger effect = lower value",0.956
same,normalized growth,"locus YLR262C, strain YPT6 (second series), stronger effect = lower value",0.57 (active)
same,normalized growth,"locus YLR320W, strain mms22, stronger effect = lower value",0.796 (active)
same,normalized growth,"locus YLR342W, strain FKS1, stronger effect = lower value",0.955
same,normalized growth,"locus YLR357W, strain rsc2, stronger effect = lower value",0.989
same,normalized growth,"locus YLR370C, strain arc18, stronger effect = lower value",0.942
same,normalized growth,"locus YLR384C, strain iki3, stronger effect = lower value",0.97
same,normalized growth,"locus YML120C, strain ndi1, stronger effect = lower value",0.9 (active)
same,normalized growth,"locus YMR058W, strain fet3, stronger effect = lower value",0.963
same,normalized growth,"locus YMR125W, strain sto1, stronger effect = lower value",0.938
same,normalized growth,"locus YMR129W, stronger effect = lower value",0.968
same,normalized growth,"locus YMR205C, strain PFK2, stronger effect = lower value",0.822 (active)
same,normalized growth,"locus YMR231W, strain pep5, stronger effect = lower value",0.975
same,normalized growth,"locus YNL071W, strain lat1, stronger effect = lower value",0.845 (active)
same,normalized growth,"locus YNL183C, strain NPR1, stronger effect = lower value",0.927
same,normalized growth,"locus YNL209W, strain ssb2, stronger effect = lower value",0.969
same,normalized growth,"locus YNL248C, strain rpa49, stronger effect = lower value",0.988
same,normalized growth,"locus YNL322C, strain KRE1 (second series), stronger effect = lower value",0.969
same,normalized growth,"locus YNR049C, strain mso1, stronger effect = lower value",0.973
same,normalized growth,"locus YOR001W, strain rrp6, stronger effect = lower value",0.952
same,normalized growth,"locus YOR070C, strain gyp1, stronger effect = lower value",0.959
same,normalized growth,"locus YOR080W, strain dia2, stronger effect = lower value",0.95
same,normalized growth,"locus YOR083W, strain WHI5, stronger effect = lower value",0.974
same,normalized growth,"locus YOR106W, strain vam3, stronger effect = lower value",0.953
same,normalized growth,"locus YOR231W, strain MKK1, stronger effect = lower value",0.961
same,normalized growth,"locus YOR265W, strain rbl2, stronger effect = lower value",0.981
same,normalized growth,"locus YOR270C, strain vph1, stronger effect = lower value",0.91
same,normalized growth,"locus YOR290C, strain snf2, stronger effect = lower value",0.908
same,normalized growth,"locus YPL051W, strain arl3, stronger effect = lower value",0.973
same,normalized growth,"locus YPL078C, strain atp4, stronger effect = lower value",0.956
same,normalized growth,"locus YPL106C, strain sse1, stronger effect = lower value",1
same,normalized growth,"locus YPL240C, strain hsp82, stronger effect = lower value",0.971
same,normalized growth,"locus YPL256C, strain CLN2, stronger effect = lower value",0.991
